Assay [1] concerns the target Lysosomal acid glucosylceramidase (Homo sapiens) (UniProt P04062). Nature of the assay: Glucocerebrosidase-p2 (AID 348; in the data active means potency below about 10 µM; further: potency means the concentration at half of the fitted maximal effect). The following applies: purified GBA, blue fluorogenic substrate, 40 min. The method in brief: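 Normal human glucocerebrosidase (0.2 nM) with blue fluorogenic substrate (80 uM final) in citrate/phosphate pH 5.9 with 10mM sodium taurocholate, 0.01% tween-20; 40 min RT, NaOH/glycine stop; fluorescence Ex 365/Em 440; AC50 from a titration from 0.6 nM upwards.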

Assay [2] is described as follows: AP1 Signaling Pathway (AID 357). Further: on the % scale 0 is the no-effect control and ±100 the full control effect. The following applies: ME-180 AP-1-bla reporter, EGF-induced, beta-lactamase ratio, 5 h; at 7.69 µM (top of the series) unless noted. The method in brief:
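AP-1-bla ME-180 cells with beta-lactamase reporter under AP-1 response element, stimulated with EC50 EGF; compounds titrated, 5 hours at 37 degrees Celsius. CCF4 read at 460/530 nm ratio; positive and negative modulators judged by AC50.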

The nature of assay [3]: Stat Signaling Pathway (AID 446).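 Further: ME-180 cervical cancer cells given 40 pM IL-6 alongside compound; SIE-controlled beta-lactamase reporter measured as 460/530 nm FRET emission ratio; on the % scale 0 is the no-effect control and ±100 the full control effect.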 The note with it: ME-180 (cervical carcinoma) SIE beta-lactamase reporter, IL-6 stimulated, 5 h; at 7.69 µM (top of the series) unless noted. The method in brief: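 Overnight-plated ME-180 cells bearing a STAT Inducible Element beta-lactamase reporter; 5 h co-exposure to compound and 40 pM IL-6; values normalized to 300 pM IL-6 and 125 nM JAK inhibitor controls.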

Assay [4] has as its target Glucocorticoid receptor (Homo sapiens) (UniProt P04150). In words: GR-GFP Redistribution (AID 450;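 active means compounds whose dose series gives a full or clear partial fitted curve of increased nuclear translocation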; further: potency means the concentration at half of the fitted maximal effect). The following applies: U2OS GR-GFP nuclear translocation, laser cytometry, 2 h.
The target is the same in assay [5]. Nature of the assay: GR-EFC Redistribution (AID 451; calls by dose curve; further: potency means the concentration at half of the fitted maximal effect). The following applies: CHO-K1 GR-EFC translocation, beta-gal luminescence, 2 h. The method in brief:
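CHO-K1 cells stably expressing nuclear-localized β-gal enzyme acceptor and GR fused C-terminally to the enzyme donor fragment; ligand-driven nuclear translocation restores β-gal by complementation. Compounds titrated up to 46 uM final, 2 h at 37 °C; luminescence read.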

Assay [6] concerns the target Mitogen-activated protein kinase 10 (Mus musculus) (UniProt Q61831). In words: JNK3 AlphaScreen Assay (AID 530).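 Further: kinase came from lysate of stimulated human HepG2 cells; signal reports phosphorylation of biotinylated GST-cJun 1-79 at Ser73 with 10 µM ATP; on the % scale 0 is the no-effect control and ±100 the full control effect.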 The following applies: JNK3 lysate, c-Jun phosphorylation; series mostly up to 11.4 µM. The method in brief:
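Biotinylated GST-cJun(1-79) served as substrate for JNK3 in HepG2 lysates stimulated with IL-1beta and TNF-alpha. ATP was 10 uM final, pH 7.6. Ser73 phosphorylation was quantified by AlphaScreen (680 nm excitation).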
For orientation: Alpha assays give light when donor and acceptor beads are brought close together.

Assay [7] concerns the target 3',5'-cyclic-AMP phosphodiesterase 4B (Homo sapiens) (UniProt Q07343). Nature of the assay: qHTS Assay for Inhibitors of PDE-IV (AID 607; active means well fitted activation curve with a large enough effect in the main read-out, with a control signal flat, not every such curve was filed as active; further: % of control where 0% means no effect). The following applies: HEK293 ACTOne CNG channel cells, membrane potential fluorescence; series mostly up to 22.9 µM. The gist of the method:
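Live HEK293 cells with a modified cyclic nucleotide-gated (CNG) channel report intracellular cAMP via membrane-potential dye fluorescence (ex 535/em 590 nm). Endogenous PDE-IV was targeted. Compounds were tested at up to 22.9 uM final; RO 20-1724 100 uM served as control.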
In general terms: Quantitative high-throughput screening tests each substance at several concentrations.

Assay [8] is described as follows: NFAT Signaling Pathway (AID 444).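 Further: carbachol stimulus at about its EC50 of 1 µM final; on the % scale 0 is the no-effect control and ±100 the full control effect.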 The note with it: Jurkat NFAT-bla M1, carbachol, beta-lactamase ratio, 5 h; at 7.69 µM (top of the series) unless noted. The method in brief:
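Jurkat cells carrying an NFAT-driven β-lactamase reporter and co-transfected muscarinic M1 receptor were treated with compound plus carbachol (1 uM final, an EC50 level) for 5 h at 37 °C. CCF4 loading followed for 1 h at RT; 460/530 nm ratio gave %activity.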

Assay [9] concerns the target Cytochrome P450 3A4 (Homo sapiens) (UniProt P08684). In words: qHTS Assay for Activators of Cytochrome P450 3A4 (AID 885; active means well fitted curve in the direction sought with a large enough effect; an effect the other way counts as inactive or inconclusive; further: nearly all actives have a fitted effect of over 65% in size). The note with it: recombinant CYP3A4, Luciferin-PPXE luminescence, 60 min; series mostly up to 11.4 µM. The gist of the method: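 Using 20nM recombinant human CYP3A4 in potassium phosphate (200mM), substrate Luciferin-PPXE at 25uM, luminescent luciferin detection followed a 60-min RT NADPH reaction; data scaled to 57 uM ketoconazole.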

Assay [10] deals with Cytochrome P450 2C9 (Homo sapiens) (UniProt P11712). Nature of the assay: qHTS Assay for Inhibitors and Substrates of Cytochrome P450 2C9 (AID 883; active means well fitted curve in the direction sought with a large enough effect; an effect the other way counts as inactive or inconclusive; further: potency means the concentration at half of the fitted maximal effect; nearly all actives have a fitted effect of over 60% in size). The following applies: recombinant CYP2C9, luciferin-H luminescence, 60 min; series mostly up to 11.4 µM. The method in brief:
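A luminogenic readout tracked human CYP2C9 (10nM) converting deoxyluciferin (100uM, at KM) in 25mM KPO4 during 60 min at 37C with regenerated NADPH. Values normalized to 57uM sulphaphenazole as complete inhibition.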

Assay [11] addresses Cytochrome P450 3A4 (Homo sapiens) (UniProt P08684). Nature of the assay: qHTS Assay for Inhibitors and Substrates of Cytochrome P450 3A4 (AID 884; active means well fitted curve in the direction sought with a large enough effect; an effect the other way counts as inactive or inconclusive; further: potency means the concentration at half of the fitted maximal effect; nearly all actives have a fitted effect of over 50% in size). The following applies: recombinant CYP3A4, Luciferin-PPXE luminescence; series mostly up to 57.1 µM. The gist of the method:
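Luminescent readout of luciferin produced by CYP3A4 (20 nM) dealkylation of Luciferin-PPXE, 25 uM (its KM). NADPH-driven reaction ran 60 min at RT after 10 min compound preincubation; data scaled to 57 uM ketoconazole as 100% inhibition.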

The target of assay [12] is Cytochrome P450 2C19 (Homo sapiens) (UniProt P33261). In words: qHTS Assay for Inhibitors and Substrates of Cytochrome P450 2C19 (AID 899; active means well fitted curve in the direction sought with a large enough effect; an effect the other way counts as inactive or inconclusive; further: potency means the concentration at half of the fitted maximal effect; nearly all actives have a fitted effect of over 60% in size). The note with it: recombinant CYP2C19, luciferin-H EGE luminescence; series mostly up to 11.4 µM. The method in brief: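 NADPH-dependent conversion of Luciferin-H EGE (10uM, at KM) by 5nM enzyme in 50mM KPO4, 60 min at 37C following 10 min compound preincubation. Stopped with luciferin detection buffer; luminescence read after 20 min.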

This passage reports Potency, activity change, negative = inhibition and activity, negative = inhibition results from PubChem BioAssay (NCATS).

Values without a mark were called inactive. Records with an inconclusive call do not appear. Calls of active or inactive are those of the source. Unless noted, the call rests on the fitted dose curve; in most records, active means well fitted curve in either direction with a large enough effect (not every such curve was filed as active); inconclusive means small, poorly fitted or top-dose-only effect, or another doubt; inactive means flat fitted curve, though single readings scatter.

Chain of Glucocorticoid receptor (Homo sapiens) (P04150 whole entry, looked up): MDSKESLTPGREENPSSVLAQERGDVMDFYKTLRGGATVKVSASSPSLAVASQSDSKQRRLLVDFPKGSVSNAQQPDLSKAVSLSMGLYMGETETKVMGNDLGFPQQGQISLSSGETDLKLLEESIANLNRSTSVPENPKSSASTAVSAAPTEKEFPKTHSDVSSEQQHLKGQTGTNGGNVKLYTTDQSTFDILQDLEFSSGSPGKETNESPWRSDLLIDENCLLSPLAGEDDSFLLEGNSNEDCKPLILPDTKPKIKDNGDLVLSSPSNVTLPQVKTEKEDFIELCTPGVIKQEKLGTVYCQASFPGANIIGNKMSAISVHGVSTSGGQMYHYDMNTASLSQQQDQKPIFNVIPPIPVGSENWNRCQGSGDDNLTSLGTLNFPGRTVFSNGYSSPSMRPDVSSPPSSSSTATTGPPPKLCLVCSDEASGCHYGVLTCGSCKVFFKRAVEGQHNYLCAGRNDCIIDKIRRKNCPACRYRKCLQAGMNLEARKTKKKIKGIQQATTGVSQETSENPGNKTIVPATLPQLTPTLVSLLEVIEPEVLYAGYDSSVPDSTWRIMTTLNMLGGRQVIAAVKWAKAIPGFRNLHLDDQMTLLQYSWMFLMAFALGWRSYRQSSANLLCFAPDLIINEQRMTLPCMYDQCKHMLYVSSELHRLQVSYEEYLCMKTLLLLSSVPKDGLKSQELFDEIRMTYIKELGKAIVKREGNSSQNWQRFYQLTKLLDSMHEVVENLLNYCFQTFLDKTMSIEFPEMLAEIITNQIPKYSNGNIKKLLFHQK
Chain of 3',5'-cyclic-AMP phosphodiesterase 4B (Homo sapiens) (Q07343 whole entry, looked up): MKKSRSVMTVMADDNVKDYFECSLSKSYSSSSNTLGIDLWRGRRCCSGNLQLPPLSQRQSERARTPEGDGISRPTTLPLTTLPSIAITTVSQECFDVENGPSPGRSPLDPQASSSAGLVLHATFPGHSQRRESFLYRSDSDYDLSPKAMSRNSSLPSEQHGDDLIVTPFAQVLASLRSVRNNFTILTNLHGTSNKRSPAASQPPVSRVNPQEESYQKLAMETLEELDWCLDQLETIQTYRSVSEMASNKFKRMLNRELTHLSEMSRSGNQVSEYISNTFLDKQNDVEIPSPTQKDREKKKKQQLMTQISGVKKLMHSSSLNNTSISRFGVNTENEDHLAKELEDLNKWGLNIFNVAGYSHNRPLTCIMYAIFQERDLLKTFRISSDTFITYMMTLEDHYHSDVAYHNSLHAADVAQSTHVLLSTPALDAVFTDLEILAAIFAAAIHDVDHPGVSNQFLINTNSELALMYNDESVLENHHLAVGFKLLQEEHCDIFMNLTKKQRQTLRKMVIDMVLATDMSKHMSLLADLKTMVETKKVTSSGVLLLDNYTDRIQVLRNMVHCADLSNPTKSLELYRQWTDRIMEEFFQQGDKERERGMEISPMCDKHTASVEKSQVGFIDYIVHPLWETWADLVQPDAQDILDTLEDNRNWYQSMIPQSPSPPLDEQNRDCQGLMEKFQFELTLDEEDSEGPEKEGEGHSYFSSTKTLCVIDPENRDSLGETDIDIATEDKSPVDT
Chain of Cytochrome P450 3A4 (Homo sapiens) (P08684 whole entry, looked up): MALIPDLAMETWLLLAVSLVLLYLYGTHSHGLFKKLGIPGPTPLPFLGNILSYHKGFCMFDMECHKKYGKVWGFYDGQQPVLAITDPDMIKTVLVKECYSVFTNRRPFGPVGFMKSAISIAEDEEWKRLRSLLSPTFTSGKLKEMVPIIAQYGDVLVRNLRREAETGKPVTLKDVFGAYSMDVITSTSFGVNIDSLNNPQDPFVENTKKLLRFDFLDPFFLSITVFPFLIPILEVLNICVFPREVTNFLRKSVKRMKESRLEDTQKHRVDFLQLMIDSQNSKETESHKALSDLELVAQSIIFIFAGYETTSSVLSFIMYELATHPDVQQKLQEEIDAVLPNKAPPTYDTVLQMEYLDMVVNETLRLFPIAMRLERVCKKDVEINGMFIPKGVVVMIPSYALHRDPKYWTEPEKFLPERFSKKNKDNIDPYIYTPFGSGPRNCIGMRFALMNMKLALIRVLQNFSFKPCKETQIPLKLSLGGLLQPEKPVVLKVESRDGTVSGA
Chain of Lysosomal acid glucosylceramidase (Homo sapiens) (P04062 whole entry, looked up): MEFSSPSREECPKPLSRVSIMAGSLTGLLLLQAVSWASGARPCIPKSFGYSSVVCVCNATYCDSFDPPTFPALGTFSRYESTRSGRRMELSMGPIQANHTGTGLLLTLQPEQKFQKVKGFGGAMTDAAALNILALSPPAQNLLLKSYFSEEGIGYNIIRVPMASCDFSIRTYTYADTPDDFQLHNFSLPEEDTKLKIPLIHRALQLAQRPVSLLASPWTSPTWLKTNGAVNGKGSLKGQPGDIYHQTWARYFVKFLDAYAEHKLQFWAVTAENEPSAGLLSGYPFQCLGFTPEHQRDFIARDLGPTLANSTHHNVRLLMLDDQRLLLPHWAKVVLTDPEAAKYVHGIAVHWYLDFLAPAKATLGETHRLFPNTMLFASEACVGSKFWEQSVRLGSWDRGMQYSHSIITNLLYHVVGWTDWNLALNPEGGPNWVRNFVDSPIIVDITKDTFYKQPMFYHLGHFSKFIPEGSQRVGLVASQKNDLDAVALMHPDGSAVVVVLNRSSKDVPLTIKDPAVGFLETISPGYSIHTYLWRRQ
Chain of Cytochrome P450 2C9 (Homo sapiens) (P11712 whole entry, looked up): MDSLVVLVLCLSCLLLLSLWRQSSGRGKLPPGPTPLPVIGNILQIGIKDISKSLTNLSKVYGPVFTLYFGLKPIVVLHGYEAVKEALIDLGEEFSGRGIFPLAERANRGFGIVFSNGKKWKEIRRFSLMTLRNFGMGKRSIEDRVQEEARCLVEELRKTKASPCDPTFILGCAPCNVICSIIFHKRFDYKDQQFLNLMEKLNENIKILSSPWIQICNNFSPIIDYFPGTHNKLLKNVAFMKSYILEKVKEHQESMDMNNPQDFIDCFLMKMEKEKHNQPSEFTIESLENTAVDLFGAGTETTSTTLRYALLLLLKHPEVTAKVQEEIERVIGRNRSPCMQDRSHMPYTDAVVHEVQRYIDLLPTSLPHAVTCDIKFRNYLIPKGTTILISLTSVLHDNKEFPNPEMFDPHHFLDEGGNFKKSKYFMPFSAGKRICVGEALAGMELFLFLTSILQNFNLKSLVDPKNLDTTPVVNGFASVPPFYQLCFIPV
Chain of Cytochrome P450 2C19 (Homo sapiens) (P33261 whole entry, looked up): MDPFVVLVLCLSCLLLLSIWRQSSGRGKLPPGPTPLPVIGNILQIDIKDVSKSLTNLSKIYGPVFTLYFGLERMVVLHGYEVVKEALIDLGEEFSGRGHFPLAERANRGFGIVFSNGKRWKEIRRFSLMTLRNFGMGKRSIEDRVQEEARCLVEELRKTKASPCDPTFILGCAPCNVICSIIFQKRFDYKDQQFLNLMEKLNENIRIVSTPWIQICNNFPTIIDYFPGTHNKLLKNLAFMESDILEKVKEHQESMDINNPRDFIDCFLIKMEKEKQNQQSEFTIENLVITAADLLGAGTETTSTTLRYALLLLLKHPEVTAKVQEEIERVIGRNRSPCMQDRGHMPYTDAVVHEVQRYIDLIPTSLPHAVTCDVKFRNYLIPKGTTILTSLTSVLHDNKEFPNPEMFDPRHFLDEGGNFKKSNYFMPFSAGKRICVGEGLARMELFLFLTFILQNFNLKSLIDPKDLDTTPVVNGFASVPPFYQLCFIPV

Consider `O=C(O)CCC(=O)c1ccc[nH]1`, for which the results for the Potency in [1], in assay [4] and in [5] were over 11.4 µM, over 46 µM and over 9.22 µM, respectively. For the same compound, the activity change, negative = inhibition in assay [2] was -0.936%. The activity, negative = inhibition in assay [3] is 3.5%. Besides, the Potency result in [6] and in [7] was “inactive” each time.

Consider `NC(Cc1ccccc1)(C(=O)O)C(=O)O`, for which the Potency in assay [1] is over 11.4 µM; in assay [4] it was over 46 µM; in assay [5] it was over 9.22 µM. The activity change, negative = inhibition in assay [2] was 4.48%. In addition, in assay [3], the activity, negative = inhibition is -6.13%. Further, the Potency entry in assay [6] and in assay [7] was “inactive” throughout.

In the case of `C[C@H](CCC(=O)O)[C@H]1CC[C@@H]2[C@H]3CC[C@H]4C[C@H](O)CC[C@@]4(C)[C@@H]3CC[C@@]21C`, the results for the Potency in [1], in assay [4] and in assay [5] were over 11.4 µM, over 46 µM and over 9.22 µM, respectively. In addition, the activity change, negative = inhibition in [2] was 17.2%. Also, the activity, negative = inhibition in assay [3] was -10%. In addition, the Potency entry in [6] and in assay [7] was “inactive” each time.

As to `N/N=C1/CC(=O)NC(=O)N1`, the Potency is over 11.4 µM in [1], over 46 µM in assay [4] and over 9.22 µM in [5]. For the same compound, in assay [2], the activity change, negative = inhibition is 2.16%. Besides, the activity, negative = inhibition in [3] was -13%. In addition, the Potency result in [6] and in [7] was “inactive” each time.

In the case of `Cc1cc(C)nc(NC(=O)COc2ccc(Cl)cc2)c1`, the Potency in assay [1] is over 11.4 µM; in [4], over 46 µM; in [5], over 9.22 µM. The figures for the activity change, negative = inhibition in assay [2] and in assay [8] were 7.73% and -19.2%, respectively. In addition, the Potency entry in [6] and in assay [7] was “inactive” each time.

`O=C(O)c1cc(-c2ccc(-c3ccccc3)cc2)nc2cc3ccccc3cc12`: the Potency in [1] is over 11.4 µM; in assay [4], over 46 µM; in assay [5], over 9.22 µM. Besides, in assay [2], the activity change, negative = inhibition was -7.09%. Also, in assay [3], the activity, negative = inhibition was -0.262%. Further, the Potency result in assay [6] and in [7] was “inactive” each time.

As for `O=C1C2=C(Nc3cc([N+](=O)[O-])ccc3N2)O[C@@H]1c1ccc([C@H]2OC3=C(Nc4ccc([N+](=O)[O-])cc4N3)C2=O)cc1`, the Potency was over 11.4 µM in [1], over 46 µM in assay [4] and over 9.22 µM in assay [5]. Besides, the activity change, negative = inhibition in assay [2] was -12.2%; in assay [8], 4.88%. Moreover, the Potency result in assay [6], in [7] and in [9] was “inactive” throughout.

In the case of `Clc1ccc(/C=C\c2nc(Cl)c(-c3ccc(Cl)cc3)c(Cl)n2)cc1`, the Potency is over 11.4 µM in assay [1], over 46 µM in [4] and over 9.22 µM in [5]. In assay [2], the activity change, negative = inhibition was -5.65%. In assay [3], the activity, negative = inhibition was -0.809%. The Potency entry in [6] and in assay [7] was “inactive” in each case.

On to `Cc1cccc(C(=O)O)c1C[C@H]1NCC[C@H]2c3ccccc3N[C@@H]12`, for which the Potency in assay [1] was over 11.4 µM; in [4] it was over 46 µM; in [5], over 9.22 µM. In addition, the activity change, negative = inhibition in assay [2] was 29.4%. Also, the activity, negative = inhibition in [3] is 4.38%. Further, the Potency entry in assay [6] and in assay [7] was “inactive” in each case.

With `Nc1ccc(N(S(=O)(=O)c2ccccc2)S(=O)(=O)c2ccccc2)c(Cl)c1`, the Potency in assay [1] was over 11.4 µM; in [4] it was over 46 µM; in [5], over 9.22 µM; in assay [10], 3.16 µM (active); in assay [11] it was 0.0316 µM (active); in assay [12], 0.158 µM (active). In addition, the activity change, negative = inhibition in [2] is -27.7%; in assay [8], -14.8%. Further, the Potency result in assay [6] and in assay [9] was “inactive” in each case.

Consider `CC(C)Oc1cc(O)c2c(c1)OCC=C2CCC(=O)O`, for which the results for the Potency in assay [1], in assay [4] and in assay [5] were over 11.4 µM, over 46 µM and over 9.22 µM, respectively. Also, in assay [2], the activity change, negative = inhibition is 0.742%. The activity, negative = inhibition in assay [3] was 0.331%. Also, the Potency entry in [6] and in assay [7] was “inactive” each time.

Turning to `COc1ccc(-c2nc3cnc(N4CCNCC4)nc3n(Cc3cccc(OC)c3)c2=O)cc1`, the Potency in assay [1] is over 11.4 µM; in assay [4], over 9.22 µM; in assay [5] it was over 46 µM. The activity change, negative = inhibition in assay [2] was 109% [activator] (active); in [8] it was 101% [activator] (active). Besides, the Potency entry in assay [7] and in assay [9] was “inactive” throughout.

`C[C@@]12C[C@H](O)[C@@H]3[C@H](CCC4=CC(=O)CC[C@]43C)[C@H]1CC[C@@H]2c1csc(-c2ccccc2)n1`: the Potency is over 11.4 µM in assay [1], over 46 µM in [4] and over 9.22 µM in [5]. In addition, the activity change, negative = inhibition in assay [2] is -1.5%. For the same compound, the activity, negative = inhibition in assay [3] is -6.13%. The Potency result in assay [6] and in assay [7] was “inactive” in each case.
